Measurements from PubChem BioAssay (Tox21).
Values joined by “and” are separate entries in the source; they are usually repeats but may differ in a detail not shown here. Equal values may be shown once. Results filed as inconclusive are left out. A structure can be active in one record and inactive in another. Active and inactive are the calls of the source. Unless noted, calls come from the whole dose curve; as a rule, active = well fitted curve in the direction sought with a large enough effect in the repeat runs; inconclusive = weak or mixed curves; inactive = no such curve, though single readings can be large; an effect the other way counts as inactive or inconclusive.

Legend:
[1] = Caspase-3/7 induction in HepG2 cells by small molecules, qHTS assay (AID 1346978); note: nearly all actives have a fitted effect of over 15% in size
Summary of the method: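 Caspase-3/7 induction was measured by Caspase-Glo 3/7 luminescence (30 min, room temperature) after a 17 hr compound exposure of wild-type HepG2 cells seeded at 2,000 per well and pre-incubated 5 hr.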

[2] = Caspase-3/7 induction in CHO-K1 cells by small molecules, qHTS cell viability counter screen (AID 1346979); note: nearly all actives have a fitted effect of over 35% in size; note: potency is the fitted concentration of half-maximal effect
Summary of the method: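 In the same wells as the caspase read, viability of compound-treated wild-type CHO-K1 cells was assessed using CellTiter-Fluor, added after 16hr at 37C and measured by fluorescence following 1hr further incubation.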

[3] = Caspase-3/7 induction in CHO-K1 cells by small molecules, qHTS assay (AID 1346980); note: nearly all actives have a fitted effect of over 15% in size
Summary of the method: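 Luminescent Caspase-Glo 3/7 read (30min, room temperature) quantified apoptosis induction. Cells were wild-type CHO-K1, treated with compound for 17hr at 37 C and 5% CO2.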

[4] = Caspase-3/7 induction in HepG2 cells by small molecules, qHTS cell viability counter screen (AID 1346981); note: nearly all actives have a fitted effect of over 30% in size; note: potency is the fitted concentration of half-maximal effect
Summary of the method: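 Wild-type HepG2 cells (2,000/well) were allowed to settle for 5 hr at 37 C, 5% CO2, then dosed with compounds in DMSO by pin transfer. After 16 hr at 37 C, CellTiter-Fluor was added and fluorescence read 1 hr later.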

[5] = target: Nuclear receptor subfamily 1 group I member 2 (Homo sapiens) (UniProt O75469); assay: Human pregnane X receptor (PXR) small molecule agonists, qHTS assay (AID 1346982); note: nearly all actives have a fitted effect of over 35% in size; note: potency is the fitted concentration of half-maximal effect
Summary of the method: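 PXR-Luc HepG2 cells (CYP3A4 promoter-driven luciferase) were seeded in medium with 5% charcoal-stripped FBS, left 5 hr at 37 C, then exposed to compounds in DMSO for 24 hr. Luminescence was read after ONE-Glo addition.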

[6] = target: Nuclear receptor subfamily 1 group I member 2 (Rattus norvegicus) (UniProt Q9R1A7); assay: Rat pregnane X receptor (rPXR) activation by small molecules, qHTS assay (AID 1346983); settings: rPXR luciferase reporter cells, One-Glo luminescence, 24 h; stronger effect = higher value; note: nearly all actives have a fitted effect of over 20% in size
Summary of the method: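 Luminescent readout (One-Glo luciferase, 30 min room temperature) followed 24 hr compound treatment at 37 C of rPXR cells plated 2,000 per well and preincubated 5hr; qHTS format with compounds delivered in DMSO.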

[7] = target: Nuclear receptor subfamily 1 group I member 2 (Homo sapiens) (UniProt O75469); assay: Human pregnane X receptor (PXR) activation by small molecules, qHTS assay (AID 1346985); note: nearly all actives have a fitted effect of over 40% in size
Summary of the method: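 DPX-2 cells (HepG2 co-transfected with a PXR response element and a CYP3A4-promoter luciferase construct) were seeded at 2,000 per well, rested 5 hr at 37C, then exposed to DMSO-dissolved compounds for 24 hr. Activation was read as luciferase luminescence.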

[8] = target: Acetylcholinesterase (Homo sapiens) (UniProt P22303); assay: Acetylcholinesterase (AChE) small molecule antagonists: colormetric cell-based qHTS assay (AID 1347395; calls by dose curve; note: nearly all actives have a fitted effect of over 30% in size; note: potency is the fitted concentration of half-maximal effect)
Summary of the method: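 Endogenous AChE of human neuroblastoma SH-SY5Y cells was measured with an Ellman-type DTNB/acetylthiocholine mix. Compound pretreatment lasted 30 min at 37 C; substrate reaction ran 90 min at 37 C.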

[9] = target: Acetylcholinesterase (Homo sapiens) (UniProt P22303); assay: Acetylcholinesterase (AChE) small molecule antagonists: enzyme-based qHTS assay (AID 1347397; calls by dose curve; note: nearly all actives have a fitted effect of over 55% in size; note: potency is the fitted concentration of half-maximal effect); settings: Potency: AChE enzyme activity inhibition
Summary of the method: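 Absorbance-based detection of thiocholine with DTNB served as the read-out. Recombinant human AChE was exposed to compound for 30 min at RT before a 10 min RT incubation with acetylthiocholine.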

[10] = target: Nuclear receptor subfamily 1 group I member 2 (Homo sapiens) (UniProt O75469); assay: CYP3A4 induction through human pregnane X receptor (PXR) by small molecules, qHTS assay (AID 1346984); note: nearly all actives have a fitted effect of over 40% in size
Summary of the method: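 DPX-2 cells (HepG2 co-transfected with PXR and CYP3A4 promoter-luciferase) treated with compounds 24 h at 37C; luciferin-IPA CYP3A4 substrate 3uM final added for 3 h, then One-Glo; luminescence read. qHTS format.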
% is set by controls: 0 for no effect and ±100 for the full control effect.

Nuclear receptor subfamily 1 group I member 2 (Homo sapiens), sequence (O75469 whole entry, looked up): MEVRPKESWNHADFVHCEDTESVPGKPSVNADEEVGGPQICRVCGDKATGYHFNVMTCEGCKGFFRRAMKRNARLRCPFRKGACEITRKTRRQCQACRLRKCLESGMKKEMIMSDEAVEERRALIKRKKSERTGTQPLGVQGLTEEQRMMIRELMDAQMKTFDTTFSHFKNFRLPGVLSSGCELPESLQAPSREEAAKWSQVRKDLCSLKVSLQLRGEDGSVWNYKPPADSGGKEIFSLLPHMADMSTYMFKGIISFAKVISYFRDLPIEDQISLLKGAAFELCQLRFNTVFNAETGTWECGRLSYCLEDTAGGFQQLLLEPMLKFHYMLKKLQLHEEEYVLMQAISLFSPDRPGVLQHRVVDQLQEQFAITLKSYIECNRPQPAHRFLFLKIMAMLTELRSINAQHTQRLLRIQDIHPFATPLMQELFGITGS
Acetylcholinesterase (Homo sapiens), sequence (P22303 whole entry, looked up): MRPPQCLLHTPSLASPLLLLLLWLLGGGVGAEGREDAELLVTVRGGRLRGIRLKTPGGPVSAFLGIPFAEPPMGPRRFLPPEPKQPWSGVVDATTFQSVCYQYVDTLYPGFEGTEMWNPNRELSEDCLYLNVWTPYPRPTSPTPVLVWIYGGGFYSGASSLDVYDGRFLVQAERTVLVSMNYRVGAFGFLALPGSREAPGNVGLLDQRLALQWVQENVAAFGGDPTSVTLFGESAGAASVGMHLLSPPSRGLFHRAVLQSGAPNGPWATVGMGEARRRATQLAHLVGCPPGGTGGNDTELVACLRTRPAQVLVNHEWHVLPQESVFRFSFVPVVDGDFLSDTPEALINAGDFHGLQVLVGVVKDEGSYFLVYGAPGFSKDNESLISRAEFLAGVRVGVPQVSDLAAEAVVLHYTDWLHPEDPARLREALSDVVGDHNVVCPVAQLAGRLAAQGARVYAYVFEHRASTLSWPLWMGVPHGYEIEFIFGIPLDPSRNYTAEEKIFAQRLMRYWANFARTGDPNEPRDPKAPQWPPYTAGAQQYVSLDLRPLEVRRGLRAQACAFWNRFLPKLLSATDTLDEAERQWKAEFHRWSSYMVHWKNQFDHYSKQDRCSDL
Nuclear receptor subfamily 1 group I member 2 (Rattus norvegicus), sequence (Q9R1A7 whole entry, looked up): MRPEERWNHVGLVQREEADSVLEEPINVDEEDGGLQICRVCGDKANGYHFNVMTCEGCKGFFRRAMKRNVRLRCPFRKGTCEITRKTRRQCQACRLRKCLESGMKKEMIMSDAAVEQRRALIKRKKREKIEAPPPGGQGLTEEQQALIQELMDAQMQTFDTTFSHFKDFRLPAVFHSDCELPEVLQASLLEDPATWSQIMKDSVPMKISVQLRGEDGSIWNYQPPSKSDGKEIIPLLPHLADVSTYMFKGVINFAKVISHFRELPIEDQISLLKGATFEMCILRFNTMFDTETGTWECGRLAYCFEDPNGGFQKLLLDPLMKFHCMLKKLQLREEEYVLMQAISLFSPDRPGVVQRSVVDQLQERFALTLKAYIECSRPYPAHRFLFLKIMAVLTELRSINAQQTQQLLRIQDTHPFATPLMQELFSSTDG

O=C1Nc2ccc(Cl)cc2C(c2ccccc2)=NC1O (stereo not drawn)
inactive: Potency [1] | Potency [2] | Potency [3] | Potency [4] | max activation [6] 0.163% | outcome [7] | Potency [8] | Potency [9]
active: Potency [5] 38.9 µM and 46.1 µM

Clc1ccc(C(Cl)(Cl)Cl)cc1
inactive: Potency [1] | Potency [2] | Potency [3] | Potency [4] | Potency [5] | Potency [8] | Potency [9]

NN=C(N)N
inactive: Potency [1] | Potency [2] | Potency [3] | Potency [4] | Potency [5] | max activation [6] -0.866% | Potency [10] | outcome [7]

CC(C)(c1ccc(OCC2CO2)cc1)c1ccc(OCC2CO2)cc1 (stereo not drawn)
active: Potency [5] 69.5 µM
inactive: Potency [1] | Potency [2] | Potency [3] | Potency [4] | Potency [8] | Potency [9]

C[C@]12CCC(=O)C=C1CC[C@@H]1[C@@H]2CC[C@@]2(C)[C@H]1CC[C@]2(C)O
43.6 µM (active) and inactive: Potency [5]
inactive: Potency [1] | Potency [3] | Potency [4] | Potency [8] | Potency [9]
active: Potency [2] 50.4 µM

CCNCC
inactive: Potency [1] | Potency [2] | Potency [3] | Potency [4] | Potency [5]

CNC(=O)Oc1cccc2c1OC(C)(C)C2
active: Potency [8] 726 nM and 89.4 nM | Potency [9] 726 nM and 200 nM
inactive: Potency [1] | Potency [2] | Potency [3] | Potency [4] | Potency [5]

COc1ccc(O)c(C(C)(C)C)c1
inactive: Potency [1] | Potency [2] | Potency [3] | Potency [4] | Potency [5] | Potency [8] | Potency [9]

Clc1ccccc1-c1nnc(-c2ccccc2Cl)nn1
inactive: Potency [1] | Potency [3] | Potency [4] | Potency [8] | Potency [9]
54 µM (active) and inactive: Potency [2] | Potency [5]

Brc1ccc(Br)cc1
inactive: Potency [1] | Potency [2] | Potency [3] | Potency [4] | Potency [5] | Potency [8] | Potency [9]

Cl
inactive: Potency [1] | Potency [2] | Potency [3] | Potency [4]

COP(=S)(OC)Oc1ccc(S(=O)(=O)N(C)C)cc1
active: Potency [8] 39.9 µM
inactive: Potency [1] | Potency [2] | Potency [3] | Potency [4] | max activation [6] -2.31% | Potency [10] | outcome [7] | Potency [9]
34.4 µM (active) and inactive: Potency [5]

Cc1ccc(N=CN(C)C=Nc2ccc(C)cc2C)c(C)c1
inactive: Potency [1] | Potency [2] | Potency [3] | Potency [4] | max activation [6] 0.462% | Potency [10] | outcome [7] | Potency [9]
15.4 µM (active) and inactive: Potency [5]

CC(C)=CC1C(C(=O)OCc2cccc(Oc3ccccc3)c2)C1(C)C (stereo not drawn)
active: Potency [5] 24.3 µM and 13.3 µM
inactive: Potency [1] | Potency [2] | Potency [3] | Potency [4] | max activation [6] 1.4% | Potency [10] | Potency [8] | Potency [9]

CC(C)(O)C(=O)Nc1ccc([N+](=O)[O-])c(C(F)(F)F)c1
active: Potency [2] 44.2 µM and 39.8 µM | Potency [5] 27.9 µM and 25.1 µM
inactive: Potency [1] | Potency [3] | Potency [4] | Potency [8] | Potency [9]

Nc1ccc2ccccc2c1
inactive: Potency [1] | Potency [2] | Potency [3] | Potency [4] | Potency [8] | Potency [9]
active: Potency [5] 46.9 µM and 43.3 µM

Cc1ccc([N+](=O)[O-])cc1
inactive: Potency [1] | Potency [2] | Potency [3] | Potency [4] | Potency [5] | Potency [8] | Potency [9]

O=[N+]([O-])c1ccc(Cl)c([N+](=O)[O-])c1
active: Potency [2] 6.96 µM and 12.2 µM | Potency [4] 55.3 µM and 48.6 µM | Potency [5] 9.84 µM and 15.4 µM | Potency [8] 64.3 µM and 63.3 µM
inactive: Potency [1] | Potency [3] | Potency [9]

Cn1c(-c2ccccc2)cc(-c2ccccc2)[n+]1C
inactive: Potency [1] | Potency [2] | Potency [3] | Potency [4] | Potency [5] | Potency [9]

ClC(Cl)=C(Cl)C(Cl)=C(Cl)Cl
inactive: Potency [1] | Potency [2] | Potency [3] | Potency [4] | Potency [5] | Potency [8] | Potency [9]

CN(C)P(=O)(N(C)C)N(C)C
inactive: Potency [1] | Potency [2] | Potency [3] | Potency [4] | Potency [5] | Potency [8] | Potency [9]

C[N+](C)(C)C
inactive: Potency [1] | Potency [2] | Potency [3] | Potency [4] | Potency [5] | Potency [8] | Potency [9]

O=[N+]([O-])c1ccc(Nc2ccccc2)cc1
inactive: Potency [1] | Potency [3] | Potency [8] | Potency [9]
active: Potency [2] 48.9 µM and 48.6 µM | Potency [4] 48.9 µM and 24.3 µM | Potency [5] 30.9 µM and 48.6 µM

ClCc1ccccn1
inactive: Potency [1] | Potency [2] | Potency [3] | Potency [4] | Potency [5] | Potency [9]

CCOP(=S)(OCC)SCSC(C)(C)C
61.6 µM (active) and inactive: Potency [5]
inactive: Potency [1] | Potency [2] | Potency [3] | Potency [4] | Potency [8] | Potency [9]
